# Screens deposited in PubChem by National Center for Advancing Translational Sciences (NCATS).
# The list is not random: actives were taken first. Their share in the collection is about 2.9%.
# EPAC1 agonist: human EPAC1 agonism, validation. O95398. EPAC1 Rap1b BODIPY-GDP exchange, fluorescence. Potency, µM, for inactives: max response, positive = active, most hits filed as activators. 16,000 tested, 1% active. AID 1645883; further: nearly all actives have a fitted effect of over 70% in size
# EPAC2 ant val: validation of human EPAC2 antagonists. Q8WZA2. EPAC2 Rap1B BODIPY-GDP exchange, fluorescence. Potency, µM (top dose mostly 112 µM), inactives show at the highest dose activity, negative = inhibition, usual class: inhibitors. 16,000 tested, 1.7% active. AID 1645886;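 further: 100% = activation by cAMP agonist control; nearly all actives have a fitted effect of over 40% in size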
#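 Fluorescent exchange read-out: 100 nM EPAC2 with 250 nM RAP1B–BODIPY-GDP and 50 uM GDP; BODIPY-GDP release lowers fluorescence. Read at 480/540 nm every 5 min for 30 min at room temperature; normalized to 6.5 mM cAMP.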
# * = called active by the depositor; u = inconclusive; ! = a repeat was not active; [ ] = another dose, or the depositor's remark. The call rests on the fitted dose curve; in most records, active means well fitted curve in the direction sought with a large enough effect; inconclusive means small, poorly fitted or top-dose-only effect, or another doubt; inactive means no such curve, though single readings can be large; an effect the other way counts as inactive or inconclusive. Unless noted, on the % scale 0 is the no-effect control and ±100 the full control effect; potency means the concentration at half of the fitted maximal effect.
SMILES,EPAC1 agonist,EPAC2 ant val
CCCCCCCCCc1ccc(O)cc1,u,44.7µM*
CCCN(CCC)c1c([N+](=O)[O-])cc(S(N)(=O)=O)cc1[N+](=O)[O-],-120.6%,39.8µM*
Nc1ccccc1C(=O)O,-7.1%,-1.1%
COc1cc2c(cc1-c1cc3cc4ccoc4cc3oc1=O)OCO2,5.1%,1.26µM*
N#C/C(=C\c1ccc(O)c(O)c1)C(N)=S,-20.9%,u
N#CC(C#N)=Cc1cc(O)c(O)c(O)c1,-18.8%,89.1µM*!
C[C@H]1CC[C@]2(NC1)O[C@H]1C[C@H]3[C@@H]4CC[C@H]5C[C@@H](O[C@@H]6O[C@H](CO)[C@H](O[C@@H]7O[C@H](CO)[C@@H](O)[C@H](O[C@@H]8OC[C@@H](O)[C@H](O)[C@H]8O)[C@H]7O[C@@H]7O[C@H](CO)[C@@H](O)[C@H](O)[C@H]7O)[C@H](O)[C@H]6O)CC[C@]5(C)[C@H]4CC[C@]3(C)[C@H]1[C@@H]2C,-2.6%,-4.0%
CCCCCCCCCCCCCCCC[N+](C)(C)C,-47.3%,39.8µM*!
CCCCCCC(=O)O[C@H]1CC[C@H]2[C@@H]3CC[C@H]4CC(=O)C=C(C)[C@]4(C)[C@H]3CC[C@]12C,-27.9%,-7.9%
COC(=O)/C(C)=C\CC12OC(C)(C)C3CC(C=C4C(=O)c5c(OC)c6c(c(CC=C(C)C)c5OC431)OC(C)(CCC=C(C)C)C=C6)C2=O (stereo unspecified),-78.0%,-22.6%
CC[C@]1(O)CC(O[C@@H]2CC(N(C)C)C(O)C(C)O2)c2c(cc3c(c2O)C(=O)c2c(O)cccc2C3=O)C1C(=O)OC (stereo partly specified),u,20.7%
Oc1cc(Cl)ccc1Oc1ccc(Cl)cc1Cl,u,11.2µM*!
CCCCN(CC)c1c([N+](=O)[O-])cc(C(F)(F)F)cc1[N+](=O)[O-],u,-33.0%
C[C@]12CC[C@@H](O)C[C@H]1CC[C@@H]1[C@H]2CC[C@]2(C)C(=O)CC[C@@H]12,-20.0%,3.9%
CCCCCCCCCC(CC)c1ccc(S(=O)(=O)O)cc1 (stereo unspecified),-196.1%,56.2µM*!
C[C@]12CC[C@H]3[C@@H](CCC4=CC(=O)CC[C@@]43C)[C@@H]1CC[C@H]2O,17.4%,-36.8%
COc1ccc2c3c1O[C@H]1[C@@H](O)C=C[C@H]4[C@@H](C2)N(C)CC[C@@]341,5.4%,-0.4%[239 µM]
CN[C@]1(c2ccccc2Cl)CCCCC1=O,5.8%,-6.5%
[H+].[H+].[Hg+2].[O-]B([O-])[O-].[c-]1ccccc1,-6.6%,3.7%
CC1(C)[C@H](C=C(Cl)Cl)[C@H]1C(=O)OCc1c(F)c(F)cc(F)c1F,-6.1%,-22.1%
C=C[C@H]1CN2CC[C@H]1C[C@H]2[C@H](OC(=O)OCC)c1ccnc2ccc(OC)cc12,-17.7%,-9.7%
CC(=O)O[C@H]1C[C@H](O[C@H]2[C@@H](O)C[C@H](O[C@H]3[C@@H](O)C[C@H](OC4CC[C@@]5(C)C(CC[C@@H]6[C@@H]5CC[C@]5(C)[C@@H](C7=CC(=O)OC7)[C@@H](O)C[C@]65O)C4)O[C@@H]3C)O[C@@H]2C)O[C@H](C)[C@H]1O[C@@H]1O[C@H](CO)[C@@H](O)[C@H](O)[C@H]1O (stereo partly specified),-2.5%,-5.8%
CCCCC/C=C\C/C=C\C/C=C\C/C=C\CCCC(=O)Nc1ccc(O)cc1,-69.6%,31.6µM*
COc1ccc(CCN)cc1O,-1.7%,-0.4%
C#CCN1C(C)=C(C(=O)CCO)[C@@H](c2cccc(-n3oo3)c2)C(C(=O)OC)=C1C,u,20µM*
NC[C@H](CS(=O)(=O)O)c1ccc(Cl)cc1,2.1%,-16.6%
C[C@@H](N)C(=O)c1ccccc1,7.4%,19.2%[239 µM]
CC(=O)O[C@H]1C[C@H](O[C@H]2[C@@H](O)C[C@H](O[C@H]3[C@@H](O)C[C@H](O[C@H]4CC[C@@]5(C)[C@H](CC[C@@H]6[C@@H]5C[C@@H](O)[C@]5(C)[C@@H](C7=CC(=O)OC7)CC[C@]65O)C4)O[C@@H]3C)O[C@@H]2C)O[C@H](C)[C@H]1O[C@@H]1O[C@H](CO)[C@@H](O)[C@H](O)[C@H]1O,-35.2%,13.7%
N#CC(C#N)=NNc1ccc(OC(F)(F)F)cc1,-41.1%,39.8µM*
Cc1ccccc1-n1c(CF)nc2ccc(N)cc2c1=O,-1.2%,7.4%
